Active and inactive are the calls of the source.
Key:
[1] = binders of probe aFSTL3 on microarray, primary screen, stem cell growth factor project, biochemical, small-molecule microarray, fluorescence 635/667 (AID 1064); settings: higher = more signal;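 further: measures binding of the biotinylated anti-FSTL3 antibody to printed compounds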
[2] = binders from COS7 lysate, DM2A8 probe, primary screen, torsin A project, cell lysate, small-molecule microarray, fluorescence 635/667 (AID 1065); settings: higher = more signal, COS7 lysate expressing mutant human TOR1A
[3] = binders of probe aFGF2 on microarray, primary screen, stem cell growth factor project, biochemical, small-molecule microarray, fluorescence 635/667 (AID 1067); settings: higher = more signal;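 further: measures binding of biotinylated aFGF2 protein to printed compounds on slides; z-score merges feature fluorescence and signal-to-noise across triplicate slides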
[4] = binders of probe aFGF10 on microarray, primary screen, stem cell growth factor project, biochemical, small-molecule microarray, fluorescence 635/667 (AID 1071); settings: higher = more signal;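 further: score merges 667 nm spot intensity and signal to noise from triplicate slides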
[5] = target: Neurogenic locus notch homolog protein 2 (Homo sapiens) (UniProt Q04721); assay: Notch2 binders on small-molecule microarrays, primary screen, biochemical, small-molecule microarray, 635 nm fluorescence, stem cell growth factors (AID 1073); settings: Notch2 binding, higher = more signal
Sequence of Neurogenic locus notch homolog protein 2 (Homo sapiens) (Q04721 whole entry, looked up, canonical isoform): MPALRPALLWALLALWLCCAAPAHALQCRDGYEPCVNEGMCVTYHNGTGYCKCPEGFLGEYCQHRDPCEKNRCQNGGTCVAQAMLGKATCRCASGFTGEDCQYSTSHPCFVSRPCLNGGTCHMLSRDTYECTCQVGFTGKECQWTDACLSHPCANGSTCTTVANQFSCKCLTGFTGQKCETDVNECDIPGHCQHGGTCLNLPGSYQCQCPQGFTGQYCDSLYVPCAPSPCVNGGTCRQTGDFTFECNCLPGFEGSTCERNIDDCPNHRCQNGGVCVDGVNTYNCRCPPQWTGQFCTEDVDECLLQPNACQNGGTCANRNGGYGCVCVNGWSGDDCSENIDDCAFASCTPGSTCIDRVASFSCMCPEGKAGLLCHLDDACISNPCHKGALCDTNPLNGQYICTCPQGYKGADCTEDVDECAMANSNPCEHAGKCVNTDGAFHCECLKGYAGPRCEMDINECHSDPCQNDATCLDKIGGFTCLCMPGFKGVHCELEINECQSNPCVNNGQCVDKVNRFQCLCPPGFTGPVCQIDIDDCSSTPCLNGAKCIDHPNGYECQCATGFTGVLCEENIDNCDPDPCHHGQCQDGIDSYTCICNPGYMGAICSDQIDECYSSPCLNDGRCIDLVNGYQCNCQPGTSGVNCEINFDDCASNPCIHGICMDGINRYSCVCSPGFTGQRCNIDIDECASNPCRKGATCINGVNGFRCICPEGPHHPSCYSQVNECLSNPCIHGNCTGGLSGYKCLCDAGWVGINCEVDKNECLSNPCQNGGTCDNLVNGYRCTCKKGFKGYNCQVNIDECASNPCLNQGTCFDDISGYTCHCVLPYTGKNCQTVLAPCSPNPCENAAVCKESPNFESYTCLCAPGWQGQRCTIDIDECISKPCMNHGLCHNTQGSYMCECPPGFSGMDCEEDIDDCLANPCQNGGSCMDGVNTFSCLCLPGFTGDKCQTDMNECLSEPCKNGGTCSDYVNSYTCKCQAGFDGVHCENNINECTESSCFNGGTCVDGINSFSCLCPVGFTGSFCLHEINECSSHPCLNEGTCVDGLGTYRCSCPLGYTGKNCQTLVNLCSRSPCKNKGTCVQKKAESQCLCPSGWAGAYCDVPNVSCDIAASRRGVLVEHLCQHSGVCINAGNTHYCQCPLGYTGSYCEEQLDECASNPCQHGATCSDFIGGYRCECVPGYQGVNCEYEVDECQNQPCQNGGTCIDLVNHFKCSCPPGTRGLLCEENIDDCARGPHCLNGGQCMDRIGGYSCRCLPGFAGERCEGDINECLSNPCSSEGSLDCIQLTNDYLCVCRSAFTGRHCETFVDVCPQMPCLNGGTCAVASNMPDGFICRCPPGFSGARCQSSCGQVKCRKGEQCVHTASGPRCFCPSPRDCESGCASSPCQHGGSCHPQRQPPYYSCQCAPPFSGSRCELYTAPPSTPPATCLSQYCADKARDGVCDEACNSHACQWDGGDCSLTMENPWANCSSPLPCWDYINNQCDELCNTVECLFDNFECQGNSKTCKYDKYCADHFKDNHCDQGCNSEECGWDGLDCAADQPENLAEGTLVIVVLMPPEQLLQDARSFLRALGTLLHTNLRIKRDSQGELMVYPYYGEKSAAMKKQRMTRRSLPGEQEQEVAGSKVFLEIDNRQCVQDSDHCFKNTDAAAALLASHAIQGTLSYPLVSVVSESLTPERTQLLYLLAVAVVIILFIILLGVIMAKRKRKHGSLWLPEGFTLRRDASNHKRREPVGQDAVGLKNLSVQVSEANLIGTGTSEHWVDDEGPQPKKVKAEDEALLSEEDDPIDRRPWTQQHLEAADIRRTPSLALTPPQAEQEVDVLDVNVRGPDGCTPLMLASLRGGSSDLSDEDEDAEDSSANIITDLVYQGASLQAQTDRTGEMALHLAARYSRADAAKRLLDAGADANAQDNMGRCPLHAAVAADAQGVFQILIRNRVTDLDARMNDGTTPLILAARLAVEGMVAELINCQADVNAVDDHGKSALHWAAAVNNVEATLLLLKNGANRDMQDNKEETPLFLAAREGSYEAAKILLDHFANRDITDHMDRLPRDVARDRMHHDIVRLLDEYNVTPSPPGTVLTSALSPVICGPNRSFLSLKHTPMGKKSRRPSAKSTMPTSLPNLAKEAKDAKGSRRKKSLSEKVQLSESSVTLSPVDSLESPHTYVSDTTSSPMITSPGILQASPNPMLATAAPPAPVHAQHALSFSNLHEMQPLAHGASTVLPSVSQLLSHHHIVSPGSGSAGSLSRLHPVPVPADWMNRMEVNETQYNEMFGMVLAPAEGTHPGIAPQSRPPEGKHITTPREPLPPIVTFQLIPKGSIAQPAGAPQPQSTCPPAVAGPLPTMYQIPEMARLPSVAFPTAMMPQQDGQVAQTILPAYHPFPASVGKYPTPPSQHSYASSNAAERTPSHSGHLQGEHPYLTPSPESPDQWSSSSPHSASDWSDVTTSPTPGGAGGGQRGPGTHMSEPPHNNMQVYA

[6] = target: Pro-neuregulin-1, membrane-bound isoform (Homo sapiens) (UniProt Q02297); assay: NRG1 binders on small-molecule microarrays, primary screen, psychiatric disease protein project, biochemical, small-molecule microarray, fluorescence 635/667 (AID 1075); settings: NRG1 binding, 635 nm fluorescence, higher = more signal;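 further: score combines 667 nm spot fluorescence with signal to noise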
[7] = tested on: Neuregulin-1 EGF-like domain; assay: binders of neuregulin-1 EGF-like domain, primary screen, biochemical, small-molecule microarray, 635 nm fluorescence (AID 1081); settings: small-molecule microarray binding, higher = more signal;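 further: binding of the protein to compounds printed on small-molecule microarray slides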
[8] = FRG1 promoter luciferase signal modulators, primary screen, FRG1 inhibition for FSHD, cell-based, C2C12 myotubes, firefly/Renilla luciferase, luminescence (AID 1084); settings: higher = more signal, called active from +8 up or from −8 down
[9] = binders of probe aFST on microarray, primary screen, stem cell growth factor project, biochemical, small-molecule microarray, fluorescence 635/667 (AID 1086); settings: higher = more signal;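 further: score merges 667 nm fluorescence with signal-to-noise of each printed compound spot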
[10] = binders of probe aHhip on microarray, primary screen, stem cell growth factor project, biochemical, small-molecule microarray, fluorescence 635/667 (AID 1087); settings: higher = more signal;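 further: score merges spot fluorescence at 667nm with spot signal to noise ratio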
[11] = tested on: PRMT1 (protein arginine N-methyltransferase 1); assay: PRMT1 binders on small-molecule microarrays, primary screen, biochemical, small-molecule microarray, 635 nm fluorescence (AID 1088); settings: small-molecule microarray binding, higher = more signal;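 further: binding of Prmt1 protein to compounds spotted on small-molecule microarray slides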
[12] = yeast growth modulation, basal conditions, primary screen, YJM789 clinical isolate, OD600, 24 h (AID 1089);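 further: growth of clinical yeast isolate S. cerevisiae YJM 789 seeded 1000 cells per well; test concentration not given here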; settings: S. cerevisiae YJM789 growth, higher = more signal, called active from +8 up or from −8 down
[13] = fission yeast growth modulation, primary screen, strain 972, OD600, 24 h, no modulator (AID 1090);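 further: basal condition with compound alone and no growth modifier present; test concentration not given here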; settings: S. pombe 972 growth, higher = more signal, called active from +8 up or from −8 down
[14] = S. cerevisiae growth modulation with rapamycin, primary screen, strain BY4716, OD600, 96 h (AID 1091); settings: higher = more signal, called active from +8 up or from −8 down; further: test concentration not given here
[15] = target: Torsin-1A-interacting protein 2 (Homo sapiens) (UniProt Q8NFQ8); assay: LULL1 binders on small-molecule microarray, primary screen, cell lysate, human LULL1 lysate, 635/667 nm fluorescence (AID 1092); settings: hLULL1 lysate binding, 635 nm fluorescence, higher = more signal;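 further: probe is lysate of COS7 cells overexpressing human LULL1; score merges per-feature 667 nm fluorescence with signal-to-noise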
[16] = E. coli growth modulation, two-sided OD650, primary screen, E. coli filamentation project, strain DRC41, 24 h (AID 1093); settings: OD650, 24 h, higher = more signal, called active from +8 up or from −8 down;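 further: MC1000 strain lacking acrAB efflux and sulA so SOS filamentation is blocked; test concentration not given here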
[17] = small-molecule microarray binders of probe aLefty2, primary screen, biochemical, biotinylated probe, 635/667 nm fluorescence (AID 1094); settings: higher = more signal;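 further: score merges spot fluorescence near 667 nm with spot signal-to-noise ratio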
[18] = tested on: Noggin (protein binding on small-molecule microarray); assay: Noggin binders on small-molecule microarray, primary screen, biochemical, 635/667 nm fluorescence (AID 1095); settings: 635 nm fluorescence, higher = more signal;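 further: score merges 667 nm feature fluorescence with signal to noise over triplicate slides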
[19] = target: Neurogenic locus notch homolog protein 3 (Homo sapiens) (UniProt Q9UM47); assay: NOTCH3 binders on small-molecule microarray, primary screen, biochemical, 635/667 nm fluorescence (AID 1096); settings: NOTCH3 binding, 635 nm fluorescence, higher = more signal
Sequence of Neurogenic locus notch homolog protein 3 (Homo sapiens) (Q9UM47 whole entry, looked up): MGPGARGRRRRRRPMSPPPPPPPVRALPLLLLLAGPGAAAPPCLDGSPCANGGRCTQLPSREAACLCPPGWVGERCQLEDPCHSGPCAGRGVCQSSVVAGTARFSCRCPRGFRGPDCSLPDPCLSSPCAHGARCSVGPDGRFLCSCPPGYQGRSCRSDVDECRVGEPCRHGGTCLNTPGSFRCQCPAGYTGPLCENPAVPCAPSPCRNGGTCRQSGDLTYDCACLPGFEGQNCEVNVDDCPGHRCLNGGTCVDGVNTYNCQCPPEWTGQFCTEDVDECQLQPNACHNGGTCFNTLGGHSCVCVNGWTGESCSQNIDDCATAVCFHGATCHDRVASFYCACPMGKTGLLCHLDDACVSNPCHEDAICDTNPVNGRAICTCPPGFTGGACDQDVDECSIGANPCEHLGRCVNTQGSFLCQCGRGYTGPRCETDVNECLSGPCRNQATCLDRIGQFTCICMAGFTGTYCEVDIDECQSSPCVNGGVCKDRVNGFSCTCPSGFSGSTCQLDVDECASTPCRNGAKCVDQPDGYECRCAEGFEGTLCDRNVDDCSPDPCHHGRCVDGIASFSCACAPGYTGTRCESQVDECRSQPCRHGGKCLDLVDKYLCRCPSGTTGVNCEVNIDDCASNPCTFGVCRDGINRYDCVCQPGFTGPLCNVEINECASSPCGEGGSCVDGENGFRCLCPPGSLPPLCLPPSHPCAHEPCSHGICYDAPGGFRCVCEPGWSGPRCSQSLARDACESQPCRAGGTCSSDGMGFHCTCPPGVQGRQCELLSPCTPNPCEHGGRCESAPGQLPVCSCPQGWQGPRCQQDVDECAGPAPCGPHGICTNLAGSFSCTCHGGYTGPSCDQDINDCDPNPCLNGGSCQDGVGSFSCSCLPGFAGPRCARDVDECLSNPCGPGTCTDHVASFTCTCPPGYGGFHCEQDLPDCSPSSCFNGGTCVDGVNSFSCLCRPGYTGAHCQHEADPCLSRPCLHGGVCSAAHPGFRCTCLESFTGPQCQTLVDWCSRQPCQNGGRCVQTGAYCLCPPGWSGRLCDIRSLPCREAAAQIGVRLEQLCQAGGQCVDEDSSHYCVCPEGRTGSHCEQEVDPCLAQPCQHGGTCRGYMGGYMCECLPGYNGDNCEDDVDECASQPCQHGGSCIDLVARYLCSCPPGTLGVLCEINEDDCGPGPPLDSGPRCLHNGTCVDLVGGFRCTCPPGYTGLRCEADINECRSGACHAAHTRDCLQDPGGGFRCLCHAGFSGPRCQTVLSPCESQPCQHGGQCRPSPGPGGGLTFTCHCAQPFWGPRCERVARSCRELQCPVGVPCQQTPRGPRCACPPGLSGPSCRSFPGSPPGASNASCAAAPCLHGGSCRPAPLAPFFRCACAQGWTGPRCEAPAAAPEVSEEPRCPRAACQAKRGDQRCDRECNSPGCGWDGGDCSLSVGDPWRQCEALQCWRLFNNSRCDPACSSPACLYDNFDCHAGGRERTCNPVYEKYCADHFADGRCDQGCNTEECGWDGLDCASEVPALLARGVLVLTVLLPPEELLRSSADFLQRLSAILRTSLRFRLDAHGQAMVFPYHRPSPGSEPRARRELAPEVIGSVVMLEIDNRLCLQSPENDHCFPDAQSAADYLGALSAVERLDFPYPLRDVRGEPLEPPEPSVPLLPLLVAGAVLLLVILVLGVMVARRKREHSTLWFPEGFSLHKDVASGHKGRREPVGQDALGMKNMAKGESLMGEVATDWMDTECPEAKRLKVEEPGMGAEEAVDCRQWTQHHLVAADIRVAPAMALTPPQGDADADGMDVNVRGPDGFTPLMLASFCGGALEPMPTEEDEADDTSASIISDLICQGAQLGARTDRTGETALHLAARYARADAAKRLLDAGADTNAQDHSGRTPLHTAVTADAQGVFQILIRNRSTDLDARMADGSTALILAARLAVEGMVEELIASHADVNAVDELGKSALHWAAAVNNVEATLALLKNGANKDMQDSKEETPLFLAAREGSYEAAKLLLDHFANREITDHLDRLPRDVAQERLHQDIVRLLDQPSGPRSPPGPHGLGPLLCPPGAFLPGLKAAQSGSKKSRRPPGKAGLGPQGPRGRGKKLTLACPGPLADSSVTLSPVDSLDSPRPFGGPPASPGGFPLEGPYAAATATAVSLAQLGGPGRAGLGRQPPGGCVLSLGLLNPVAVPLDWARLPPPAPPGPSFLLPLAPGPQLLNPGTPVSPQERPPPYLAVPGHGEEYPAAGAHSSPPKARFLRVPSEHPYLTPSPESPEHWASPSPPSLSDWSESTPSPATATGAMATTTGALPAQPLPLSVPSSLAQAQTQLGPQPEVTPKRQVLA

[20] = small-molecule microarray binders of probe aEGFR, primary screen, biochemical, biotinylated probe, 635/667 nm fluorescence (AID 1097); settings: higher = more signal;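 further: probe is a biotinylated anti-EGFR antibody binding compounds printed on slides; score combines fluorescence near 667 nm and signal to noise of each spot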

SMILES	composite z-score [1]	composite z-score [2]	composite z-score [3]	composite z-score [4]	composite z-score [5]	composite z-score [6]	composite z-score [7]	z-score [8]	composite z-score [9]	composite z-score [10]	composite z-score [11]	z-score [12]	z-score [13]	z-score [14]	composite z-score [15]	z-score [16]	composite z-score [17]	composite z-score [18]	composite z-score [19]	composite z-score [20]
CCOC(=O)CCN1C(=O)[C@H]2[C@H]3[C@H](O)[C@H](O)CC(=NOCC=C(C)CCC=C(C)C)[C@@H]3CC[C@H]2C1=O	0.149	1.13	-0.133	0.84	0.845	0.258	0.658	-0.594 (inactive)	0.42	0.0515	0.316	-1.28 (inactive)	0.237 (inactive)	-0.44 (inactive)	1.01	6.79 (inactive)	-0.197	0.742	0.808	-0.0415
CCN1C(=O)[C@H]2[C@H]3[C@H](O)[C@H](O)CC(=NOCC=C(C)CCC=C(C)C)[C@@H]3CC[C@H]2C1=O	-0.524	1.36	-0.146	0.483	0.2	-0.0702	0.91	0.256 (inactive)	0.774	-0.0994	1.4	-0.56 (inactive)	-1.86 (inactive)	-1.3 (inactive)	0.915	0.756 (inactive)	-0.0973	0.962	1.08	0.095
CCN1C(=O)[C@H]2[C@H]3[C@H](O)[C@H](O)CC(=NO[C@H](C)c4cn([C@H](CO)Cc5ccccc5)nn4)[C@@H]3CC[C@H]2C1=O	-0.907	0.0378	-0.116	1.08	1.01	0.782	0.934	0.804 (inactive)	0.606	-0.344	1.4	-0.444 (inactive)	0.121 (inactive)	-0.371 (inactive)	1.59	0.607 (inactive)	-0.207	0.496	0.89	-0.0132
CCCC[C@H]1CN2[C@@H](CC[C@@H](C)[C@@H]2c2ccc(Br)cc2)C(=O)O1	-0.333	0.389	-0.0894	-0.947	0.564	1.19	1.11	-0.374 (inactive)	0.253	0.0722	1.56	0.149 (inactive)	-16.5 (active)	-0.435 (inactive)	1.28	0.0173 (inactive)	-0.109	0.444	0.728	-0.0616
CC(C)CN1CCc2nc(-c3ccccc3)c3c(c2C1)CO[C@@H](C)C3	-0.277	0.306	-0.0291	0.923	1.31	0.43	0.846	0.955 (inactive)	0.147	-0.16	1.42	-0.319 (inactive)	0.218 (inactive)	-0.0674 (inactive)	1.71	0.801 (inactive)	-0.145	1.5	1.08	0.0914
O=C1C=C[C@@H](O)[C@@H]2[C@@H]3C(=O)N(c4cccc(Oc5ccccc5)c4)C(=O)[C@@H]3CC[C@@H]12	-0.575	-0.285	-0.0527	-0.102	0.493	-0.04	0.588	0.485 (inactive)	0.241	-0.274	0.491	0.162 (inactive)	-0.753 (inactive)	-0.0875 (inactive)	0.36	0.533 (inactive)	-0.204	0.403	0.477	0.0443
COC(=O)CC=C[C@@H](C)[C@@H](C=NOC[C@@H](C)[C@H](OCc1ccccc1)C(C)C)NS(=O)(=O)c1ccc(C)cc1	-0.433	0.142	-0.0633	-0.0494	-0.801	-0.267	-0.332	0.539 (inactive)	-0.0646	-0.0003	0.123	-0.161 (inactive)	1.53 (inactive)	0.227 (inactive)	0.0335	-1.42 (inactive)	-0.27	0.452	-1.44	-0.142
CC(C)=NO[C@H](C)c1cn([C@@H]2COC[C@H]2O)nn1	-0.517	-0.276	-0.163	0.517	0.712	0.0493	0.305	-0.807 (inactive)	0.362	-0.0618	0.629	-0.173 (inactive)	-1.02 (inactive)	0.127 (inactive)	0.242	0.132 (inactive)	-0.0936	0.683	0.562	0.0102
CO[C@H]1C[C@@H]2C[C@H](O)CC(CC(=O)O[C@@H](C=CCC(C)C)C[C@@H]3CC[C@H](C)[C@@H](C1)O3)O2	-0.479	0.613	-0.0442	0.365	1.03	-0.33	0.661	0.0521 (inactive)	0.36	-0.226	1.54	-0.124 (inactive)	-0.425 (inactive)	-0.414 (inactive)	1.82	0.128 (inactive)	-0.158	0.506	1.06	-0.0458
O=C(NCCC[N+]1=CC=NC1c1ccccc1)N1CCCc2nc(-c3ccc(Br)cc3)ccc21 (stereo not given)	-0.265	-0.14	-0.107	0.345	0.576	1.21	0.97	0.88 (inactive)	0.944	0.0373	-0.476	-0.435 (inactive)	-1.69 (inactive)	0.763 (inactive)	0.0594	2.39 (inactive)	-0.0616	0.232	-0.378	-0.0183
COc1ccc(O[C@H]2C=C[C@@H](c3ccccc3)O[C@@H]2COC(=O)NCc2cccc3ccccc23)cc1	-0.0348	-0.0761	-0.107	0.0599	-0.096	-0.027	0.0452	-0.97 (inactive)	-0.116	-0.294	0.133	0.68 (inactive)	0.393 (inactive)	1.28 (inactive)	0.33	-0.477 (inactive)	-0.106	0.0672	-0.574	-0.122
CC(C)CON=C1C[C@@H](O)[C@@H](O)[C@@H]2[C@@H]3C(=O)N(c4ccc(F)cc4F)C(=O)[C@@H]3CC[C@@H]12	-0.527	0.118	-0.0502	0.345	0.429	0.984	0.557	0.581 (inactive)	0.283	-0.0994	0.601	0.0347 (inactive)	-0.786 (inactive)	-0.733 (inactive)	0.956	1.24 (inactive)	-0.212	0.344	0.898	-0.026
CO[C@@H]1C=CCC(=O)N[C@@H](C)C(=O)OC[C@@H](OC)[C@H](C)C=CCC(=O)OC[C@H]1C	-0.596	2.23	-0.116	-0.631	-0.88	-0.503	0.233	-0.163 (inactive)	-0.045	0.0373	1.37	-0.563 (inactive)	-0.832 (inactive)	-0.333 (inactive)	-1.33	0.615 (inactive)	-0.124	1.89	0.312	-0.0357
CCN1C(=O)[C@H]2[C@H]3[C@H](O)[C@H](O)CC(=NNC(=O)OCc4ccccc4)[C@H]3CC[C@H]2C1=O	0.307	0.447	0.0572	-0.0005	-0.0049	-0.117	-0.696	-0.209 (inactive)	0.313	-0.13	-0.72	-0.0067 (inactive)	0.0826 (inactive)	-0.144 (inactive)	-0.3	-0.667 (inactive)	0.0166	0.667	-0.169	-0.132
COC(=O)C1=C(C)N(Cc2ccccc2)C2=C3C(=O)OCC[C@@H]3[C@@](O)(C(=O)OC)C(=O)N2[C@@H]1c1ccccc1	-0.69	-0.0402	-0.118	0.495	0.346	-0.143	0.0271	0.245 (inactive)	-0.0464	0.0139	-0.737	0.833 (inactive)	-0.992 (inactive)	-0.265 (inactive)	0.0296	0.659 (inactive)	-0.0342	0.454	0.542	0.0035
CO[C@H]1COC(=O)[C@H](C)COC(=O)[C@@H](OCc2ccccc2)C=C[C@@H]1C	-0.411	0.0756	-0.178	0.0844	-0.501	-0.319	-0.365	-0.224 (inactive)	1.27	0.449	0.855	0.138 (inactive)	-1.28 (inactive)	-0.876 (inactive)	-0.198	0.554 (inactive)	-0.241	1	-0.732	-0.188
CC(C)(C)N1C(=O)[C@H]2[C@H]3[C@H](O)[C@H](O)CC(=NOC[C@@H](O)COCc4ccco4)[C@@H]3CC[C@H]2C1=O	0.812	0.152	-0.0193	0.112	0.0503	-0.0263	-0.214	0.528 (inactive)	-0.0115	-0.0994	-0.424	-0.0093 (inactive)	0.257 (inactive)	0.498 (inactive)	-0.238	0.635 (inactive)	0.16	0.0106	-0.589	-0.141
C[C@]12CCC3c4ccc(OCC5CO5)cc4CCC3C1CC[C@@H]2O (stereo not given in full)	0.157	0.258	-0.0415	0.381	1.04	0.703	1.07	1.05 (inactive)	0.473	-0.0994	0.205	0.199 (inactive)	-4.77 (inactive)	-0.494 (inactive)	2.11	0.392 (inactive)	0.124	0.0768	0.162	0.0025
CC(C)(C)N1C(=O)[C@H]2[C@H]3[C@H](O)[C@H](O)CC(=NNC(=O)OCc4ccccc4)[C@H]3CC[C@H]2C1=O	-0.642	0.0714	-0.0684	0.559	0.389	0.26	0.748	-0.0034 (inactive)	-0.0777	-0.169	1.3	0.272 (inactive)	-1.49 (inactive)	-0.391 (inactive)	1.39	0.0955 (inactive)	-0.191	0.683	0.4	-0.0051
COc1ccc(COC(=O)NN=C2C[C@@H](O)[C@@H](O)[C@@H]3[C@@H]4C(=O)N(Cc5ccc6c(c5)OCO6)C(=O)[C@@H]4CC[C@H]23)cc1	1.62	-0.197	-0.0269	-0.0605	-0.546	-0.393	-0.282	1.02 (inactive)	0.648	0.0373	0.041	1.13 (inactive)	0.713 (inactive)	-0.369 (inactive)	0.259	0.434 (inactive)	0.475	-0.961	-0.523	-0.194

— PubChem BioAssay
